About 2,000 (0.91%) of roughly 220,000 compounds were called active. Another 2% or so got no clear call; they are omitted. Rule as the data show it: inconclusive = inhibition above about 80% without an active follow-up result; inactive = below that; test concentration not stated here. These entries were drawn from the full list. Potency and affinity values are given separately.
Experiment: M. tuberculosis H37Rv growth inhibitors, H37Rv strain (AID 1626);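 also: bacteria incubated seven days before Alamar blue readout; 0% = bacteria only wells and 100% = bacteria with antibiotic wells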
Conditions: stronger effect = higher value, concentration not given here

Row | SMILES | inhibition
1 | CN1CCc2ccccc2CC1=O | 1.98% (inactive)
2 | N#CC1=C2SCC(O)(c3ccccc3)N2C(=O)CC1c1cccs1 (configuration not stated) | 3.45% (inactive)
3 | N#CC1=C2SCC(O)(c3ccccc3)N2C(=O)CC1c1ccccc1 (configuration not stated) | -11.4% (inactive)
4 | COC(=O)CSc1nnc(CNC(=O)c2ccccc2F)n1-c1ccccc1 | -1.52% (inactive)
5 | Cc1cccc(N2CCN(C(=O)c3ccncc3)CC2C)c1 (configuration not stated) | -7.46% (inactive)
6 | Cc1cccc(N2CCN(C(=O)c3cc(C)oc3C)CC2C)c1 (configuration not stated) | 4.99% (inactive)
7 | Cc1cc(C)cc(NC(=S)/C(=C(\[O-])c2ccc(Cl)cc2Cl)[n+]2ccccc2)c1 | 6.94% (inactive)
8 | Cc1ccc(S(=O)(=O)N2CCCN(S(=O)(=O)c3ccc4c(c3)OCCO4)CC2)cc1 | 8.01% (inactive)
9 | O=C1c2ccccc2S(=O)(=O)c2cc(C(=O)N(c3ccccn3)c3ccccn3)ccc21 | -6.02% (inactive)
10 | Clc1ccccc1-c1nnc2sc(C3COc4ccccc4O3)nn12 (configuration not stated) | 3.12% (inactive)
11 | Fc1ccc(-c2nnc3sc(C4COc5ccccc5O4)nn23)cc1 (configuration not stated) | 20.6% (inactive)
12 | O=C(NNc1c(Cl)cccc1Cl)C1CCC1 | -0.74% (inactive)
13 | Cc1cc(N2CCN(C)CC2)nc2ccc(NC(=S)NCCCN3CCN(C)CC3)cc12 | 1.11% (inactive)
14 | CCCCCOc1ccc(/C=c2\sc3nc(=O)c(-c4ccccc4)nn3c2=O)cc1OC | -2.22% (inactive)
15 | Cc1ccccc1NC(=O)/C=C/c1cccc(C(F)(F)F)c1 | 3.62% (inactive)
16 | Cn1c(NC(=O)C[n+]2cc(-c3ccc(F)cc3)n3c2CCC3)cc(=O)n(C)c1=O | -5.35% (inactive)
17 | Cc1ccc(-c2c[n+](CC(=O)Nc3ccccc3C)c3n2CCC3)cc1 | 5.29% (inactive)
18 | CCc1ccc(NC(=O)C[n+]2cc(-c3ccc(C)cc3)n3c2CCC3)cc1 | 0.48% (inactive)
19 | Cc1ccc(NC(=O)C[n+]2cc(-c3ccccc3)n3c2CCC3)cc1 | -1.61% (inactive)

Row | SMILES | inhibition
20 | Cc1ccc(-c2c[n+](CC(=O)Nc3ccc(C)cc3C)c3n2CCC3)cc1 | 2.12% (inactive)
21 | O=C(C[n+]1cc(-c2ccc(F)cc2)n2c1CCC2)Nc1nc(-c2ccccc2)cs1 | 78.7% (inactive)
22 | CCCCC(=O)OCC(=O)Nc1ccc(C)c(F)c1 | 9.33% (inactive)
23 | Cc1ccc(NC(=S)N(Cc2cccs2)Cc2cc3cc(C)cc(C)c3[nH]c2=O)cc1 | -1.91% (inactive)
24 | Fc1ccccc1CN1CCCN(C(=S)Nc2cccc(Cl)c2)C1 | -6.44% (inactive)
25 | c1ccc(-c2nnc(N3CCOCC3)nc2-c2ccccc2)cc1 | 4.29% (inactive)
26 | COCCn1c(=NC(=O)c2cc(Cl)sc2Cl)sc2cc(S(N)(=O)=O)ccc21 | 17.1% (inactive)
27 | C=CCn1c(=NC(=O)c2cc(Cl)sc2Cl)sc2cc(S(N)(=O)=O)ccc21 | 52.4% (inactive)
28 | COc1ccc(Nc2nnc(C)c(=O)[nH]2)c(OC)c1 | 0% (inactive)
29 | CCn1cc(C(=O)O)c(=O)c2cc(F)c(N3CCN(C(=S)NC(=O)c4ccccc4F)CC3)cc21 | 62.5% (inactive)
30 | CCCCCCC(=O)N1CCN(c2cc3c(cc2F)c(=O)c(C(=O)O)cn3CC)CC1 | 0.13% (inactive)
31 | CCn1cc(C(=O)O)c(=O)c2cc(F)c(N3CCN(S(=O)(=O)c4ccc(Br)cc4)CC3)cc21 | 13.5% (inactive)
32 | CCn1cc(C(=O)NCc2ccncc2)c(=O)c2cc(F)c(N3CCN(C(=O)c4ccco4)CC3)cc21 | 10.2% (inactive)
33 | CCn1cc(C(=O)O)c(=O)c2cc(F)c(N3CCN(C(=S)NC(=O)c4ccccc4Cl)CC3)cc21 | 29.7% (inactive)
34 | CCn1cc(C(=O)O)c(=O)c2cc(F)c(N3CCN(C(=O)Nc4ccccc4)CC3)cc21 | 74.6% (inactive)
35 | CCn1cc(C(=O)NCc2ccco2)c(=O)c2cc(F)c(N3CCN(C(=O)c4ccco4)CC3)cc21 | 71.1% (inactive)
36 | CCn1cc(C(=O)O)c(=O)c2cc(F)c(N3CCN(C(=S)NC(=O)c4ccccc4)CC3)cc21 | 30.7% (inactive)
37 | CCN1C(=O)N[C@@H](c2ccccc2)[C@@H](C(=O)OC)[C@H]1C | -12.7% (inactive)
38 | CC(=O)OCCNc1nc(-c2ccccc2)nc2ccccc12 | -5.25% (inactive)

Row | SMILES | inhibition
39 | CCCN(Cc1ccccc1)C(=S)Nc1cccc(C)c1C | 3.47% (inactive)
40 | CCC(C)C(=O)Nc1cccc(SC)c1 (configuration not stated) | 0.86% (inactive)
41 | COc1cc2[nH]c(=S)nc(NC3CCCC3)c2cc1OC | 0.6% (inactive)
42 | CCN(CC)NC(=O)Nc1ccccc1 | -12% (inactive)
43 | CCOc1ccc(NC(=O)CSc2nnc(Cc3cccn3C)n2-c2ccc(F)cc2)cc1 | -6.5% (inactive)
44 | Nc1ncnc2c1ncn2[C@@H]1O[C@H](CO)[C@@H](O)[C@H]1O | -2.69% (inactive)
45 | Nc1ncnc2c1ncn2C1OC(CO)C(O)C1O (configuration not stated) | -1.34% (inactive)
46 | Nc1ncnc2c1ncn2[C@@H]1O[C@H](CO)[C@@H](O)[C@@H]1O | -0.73% (inactive)
47 | Nc1nc(F)nc2c1ncn2[C@@H]1O[C@H](CO)[C@@H](O)[C@@H]1O | 72.3% (inactive)
48 | CC(=O)Oc1ccc(N2C(=O)C3C(C2=O)C(C(=O)c2ccc(Cl)cc2)N2CCCC32)cc1 (configuration not stated) | -5.33% (inactive)
49 | CCOC(=O)/C=C1\SCC(=O)N1CC(=O)NC12CC3CC(CC(C3)C1)C2 | 6.97% (inactive)
50 | CN(C)/C=C1\C(=O)N(c2ccc(Cl)cc2)CS1(=O)=O | -3.16% (inactive)
51 | O=C(C1CCC(CNc2c(N3CCCCC3)c(=O)c2=O)CC1)N1CCCC1 (configuration not stated) | -3.71% (inactive)
52 | CC1CCN(c2c(NCC3CCC(C(=O)N4CCCC(C)C4)CC3)c(=O)c2=O)CC1 (configuration not stated) | -5.27% (inactive)
53 | CC1CCN(c2c(NCC3CCC(C(=O)NCCc4ccc(Cl)cc4)CC3)c(=O)c2=O)CC1 (configuration not stated) | 11.6% (inactive)
54 | O=C(NCc1ccc(Cl)cc1)C1CCC(CNc2c(N3CCCCC3)c(=O)c2=O)CC1 (configuration not stated) | 5.8% (inactive)
55 | CCNC(=O)CC1C(=O)N(CC)C(=S)N1NC(=O)c1ccccc1 (configuration not stated) | -3.85% (inactive)
56 | CCCCOc1ccc(C(NC(=O)OCC)NC(=O)OCC)cc1 | 5.59% (inactive)
57 | CC(C)OC(=O)CN1C(=O)C(C)(C)Oc2ccc(C(=O)NC3CC3)cc21 | -5.84% (inactive)
